Consider 15 compounds from PubChem BioAssay AID1527 (The Scripps Research Institute Molecular Screening Center, 2009).

The campaign covered roughly 290,000 compounds. About 2,600 (0.9%) were called active. This is one part of a sample in which actives are shown more often than they occur. A number with no mark means an inactive call.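 How the source made its calls: active means inhibition above the mean of all tested compounds plus 3 SD, cutoff set per screening run (cut at about 7.5% in these data); inactive means the rest.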

The inhibition is the change of the read-out against control, counted positive when it falls.

For the test, the system named is VIM-2 metallo-beta-lactamase (Pseudomonas aeruginosa). In words: inhibition of VIM-2 nitrocefin hydrolysis – biochemical, epi-absorbance readout, Pseudomonas aeruginosa enzyme, primary screen (AID 1527).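 Further: red hydrolysis product quenches plate fluorescence so inhibitors raise well fluorescence; 0% = enzyme with DMSO and 100% = DMSO without enzyme.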 The settings on record: purified VIM-2, nitrocefin hydrolysis, epi-absorbance fluorescence; at 5.6 µM; active compounds read high.
For the compound `Cc1cc(=O)oc2c(C)c(OCC(=O)N3CCN(Cc4ccc5c(c4)OCO5)CC3)ccc12`, the inhibition is 41.5% (active). To `CN(C)CC1CCCCC1OC(=O)c1ccc(Cl)c(Cl)c1` (stereo not given) belongs 0.42%; to `Cc1cc2ccccn2c1C(C[N+](=O)[O-])c1c(F)cccc1Cl` (stereo not given), 0.92%. As for `COc1ccc(-n2c(-c3ccccc3)nc3ccccc3c2=O)cc1`, the figure is -3.17%. To `CCN1CCN(C(=O)Cc2coc3cc(C)cc(C)c23)CC1` belongs -5.4%; to `O=C(Cc1ccccc1[N+](=O)[O-])N1CCN(Cc2ccc3c(c2)OCO3)CC1`, 1.82%; to `COc1cc2nc(N3CCN(C(=O)[C@@H]4CCCO4)CC3)nc(N)c2cc1OC`, -2.29%. As to `COCCNC(=O)CN1C2CCC1CC(O)(c1cccnc1)C2` (stereo not given), the inhibition is -2.88%. Regarding `Cc1cc(OCc2cc(C(=O)O)oc2C)c2c3c(c(=O)oc2c1)CCCC3`, the inhibition was 56.6% (active). To `CC(=O)c1c(C)n(C(C)C)c2ccc(O)cc12` belongs -2.19%; to `CNC(=O)O/N=C(\N)Cc1csc2ccc(Cl)cc12`, -0.28%. Regarding `COC(=O)COc1cc(C)cc2oc(=O)c3c(c12)CCCC3`, the inhibition was 8.38% (active). As for `CCOC(=O)C1(CCc2ccccc2)CCN(Cc2ccco2)CC1`, the inhibition was -1.92%. Regarding `Fc1ccc(N2CCN(Cc3ccc4c(c3)OCO4)CC2)cc1`, the inhibition was -2.76%. To `O=C(N/N=C/c1c(O)n(C2CC2)c(=S)[nH]c1=O)c1ccccc1Cl` belongs -1.56%.
